Compounds with a hit are over-represented: about 3.8% of the library has one in this group of screens.
A549 viability – A549 cytotoxicity, counter-screen for Nrf2 inhibitors. 390,000 tested, 0.16% active. Potency, µM (series often up to 46 µM), for the others: top-dose activity change, negative = cytotoxicity, most hits filed as inhibitors. AID 504648. A549 ARE-Fluc cells, CellTiter-Fluor viability, 18-24 h; also: % is scaled to controls: 0 for no effect and ±100 for the full control effect
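Cytotoxicity counterscreen: CellTiter-Fluor fluorescence was measured in A549 ARE_Fluc cells after 18-24 h of compound exposure in a concentration series. The subsequent BugLite luminescent read reports ARE-luciferase activity.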
HepG2 viability – HepG2 cytotoxicity, counter-screen for TGF-b inhibitors; HepG2 CAGA-GFP viability, ATP luminescence, 18 h; Potency, µM (top dose mostly 46.1 µM), inactives show top-dose activity change, negative = cytotoxicity, hits mostly cytotoxic; 410,000 tested, 0.76% active
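CellTiter-Glo luminescence gave cytotoxicity after 18 hours at 37 degrees C. The cells were HepG2 CAGA-GFP in 1% FBS DMEM, stimulated with 500 pg/mL TGF-beta after compound addition. %Activity was normalised to no-cell wells (complete cell-killing) and DMSO (no toxicity), and curves were fitted and classified.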
Nrf2 inh – Nrf2 pathway inhibition; A549 ARE-Fluc reporter, luciferase luminescence, 18-24 h; Potency, µM (doses to about 46 µM), for inactives: at the highest dose activity change, negative = inhibition, usual class: inhibitors; 360,000 tested, 2.1% active; AID 504444; also: % is scaled to controls: 0 for no effect and ±100 for the full control effect; nearly all actives have a fitted effect of over 60% in size
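Nrf2 activity is the BugLite luminescence, read 15 min after reagent at room temperature, following CellTiter-Fluor cytotoxicity readout (30 min, 37C). Compound titrations were applied for 18-24 h to 5000 A549 ARE_Fluc cells/well in 5% FBS OPTI-MEM.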
TGFb inhibitor – blocks TGF-b signaling | HepG2 CAGA-GFP TGF-b/SMAD3 reporter, GFP fluorescence, 18 h; TGF-beta stimulated, 500 pg/mL final | 410,000 tested, 1.2% active | Potency, µM (highest dose often 46.1 µM), without a hit: at the top dose activity, negative = inhibition, most hits filed as inhibitors; also: % is scaled to controls: 0 for no effect and ±100 for the full control effect; nearly all actives have a fitted effect of over 65% in size
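TGF-beta reporter screen: HEPG2 CAGA-GFP, 1% FBS, 500 pg/mL TGF-beta final, 18 h; per-cell GFP summed per well; curves fitted and categorized by class.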
ATXN2 expr inh – ATXN2 expression inhibition; Potency, µM (titrated, usually from 57 µM), for the others: at the highest dose activity change, negative = inhibition, most hits filed as inhibitors; 360,000 tested, 0.72% active; HEK-293 ATXN2-luciferase reporter, luminescence, 24 h; also: % is scaled to controls: 0 for no effect and ±100 for the full control effect; nearly all actives have a fitted effect of over 55% in size
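qHTS (up to 57 uM final) was run with 24 h compound exposure of reporter cells at 37 °C. Each well was multiplexed: SteadyGlo luminescence measured ATXN2-luciferase expression after a fluorogenic Gly-Phe-AFC viability readout (25 uM final).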
S2 tox – viability counter-screen for ATXN expression inhibitors; Potency, µM (highest dose often 56.7 µM), usual class: cytotoxic; S2 cells (HEK-293 line with an ATXN2-luciferase reporter) viability, CellTiter-Fluor protease fluorescence, 24 h; AID 651635; 400,000 tested, 0.49% active; also: nearly all actives have a fitted effect of over 40% in size
* = called active by the depositor; i = inactive; u = inconclusive; x = no result given; [ ] = remark or other dose. Calls follow the shape of the dose curve; as a rule, active = well fitted curve in the direction sought with a large enough effect; inconclusive = small, poorly fitted or top-dose-only effect, or another doubt; inactive = no such curve, though single readings can be large; an effect the other way counts as inactive or inconclusive. Potency is read from the fitted curve at half-maximal effect.

SMILES	A549 viability	HepG2 viability	Nrf2 inh	TGFb inhibitor	ATXN2 expr inh	S2 tox
Cc1cc(Cl)ccc1NC(=O)CN1C(=O)COc2ccc(S(=O)(=O)Nc3ccccc3)cc21	-9%	-19%	16%	14µM*	-9%	u
CCOC(=O)c1c(-c2ccc(OC)cc2)csc1NC(=O)CSc1ncnc2sccc12	20%	-11%	15µM*	-19%	x	i
CCOCCn1c(CN2CCN(c3cccc(Cl)c3)CC2)nc2c1c(=O)n(C)c(=O)n2C	-4%	-23%	u	-15%	u	u
Cc1cccc(C)c1OCCCn1c(CCNC(=O)C2CCCCC2)nc2ccccc21	u	-94%	u	11µM*	x	x
CC1=CC(=O)N(c2cccc(C(F)(F)F)c2)C1c1ccc(Cl)cc1 (centres undefined)	u	-23%	23µM*	-12%	-8%	i
Cc1ccc(C)c(NC(=O)CSc2nc3nc(-c4cccs4)cc(C(F)(F)F)c3c(=O)[nH]2)c1	u	-39%	u	16µM*	-35%	i
N#Cc1c(F)cccc1NCc1cccnc1	-7%	13%	u	17%	-6%	i
CN1CCc2c(sc(NC(=O)c3cc(Cl)sc3Cl)c2C(N)=O)C1	8%	-59%	5%	-26%	-9%	i
CCNC(=S)Nc1cc(C)ccn1	1%	1µM*	u	-14%	7%	i
CN1CCN(C(=O)C2CCC(CNS(=O)(=O)c3cccc4cccnc34)CC2)CC1 (centres undefined)	-5%	5%	10%	-2%	7%	i
C[C@H](CCC(=O)O)[C@H]1CC[C@H]2[C@H]3[C@@H](CC[C@]12C)[C@@]1(C)CC[C@@H](O)C[C@H]1C[C@@H]3O	x	x	x	x	-2%	x
COc1cccc(-c2ocnc2C(=O)Nc2ccc(N3CCOCC3)cc2N2CCOCC2)c1	-2%	-1%	-14%	-3%	-2%	i
O=C(NCCO)c1cccc(Nc2nc(-c3ccccc3)c3cc(Cl)ccc3n2)c1	-27%	-42%	15µM*	u	-15%	i
COc1cccc(-c2sc3ccc(OC)cc3c2-c2ccc(OCCN3CCCC3)cc2)c1	-1%	-107%	13%	u	u	u
CC(C)c1nnc(SCC(=O)N2CCc3ccccc32)n1N	1%	-6%	1%	20%	-10%	i
O=C(C1CCC(CNS(=O)(=O)c2cccc3nsnc23)CC1)N1CCN(c2ccccn2)CC1 (centres undefined)	-5%	-36%	21µM*	-3%	-10%	i
Cc1ccc2nc(CO)[nH]c2c1	x	-1%	x	6%	x	x
CC1=CC(C)(C)N2C(=O)C3(C(C#N)=C(N)Oc4cc(O)ccc43)c3c(C)c(C)cc1c32 (centres undefined)	u	-107%	x	u	u	13µM*
CCOC(=O)c1ccc(N2C(=O)c3n[nH]c(C)c3C2c2ccc(OC)cc2OC)cc1 (centres undefined)	u	-55%	18µM*	u	-18%	i
O=[N+]([O-])c1cccc(NC(=S)NCc2ccncc2)c1	-9%	-17%	-1%	-7%	-11%	u
O=C(NC1CCCc2ccccc21)c1cn2ccccc2n1 (centres undefined)	2%	18%	20%	19%	x	i
O=C1NC[C@H](Cc2ccccc2)N(C[C@H]2CCCN2C[C@H](Cc2ccccc2)N2C[C@H](Cc3ccccc3)N(CCc3ccccc3)C(=O)C2=O)C1=O	u	-34%	u	u	u	18µM*
O=C(Nc1ncc([N+](=O)[O-])s1)c1ccc2c(c1)OCO2	u	-64%	u	u	2.2µM*	u
COc1ccc(-c2nc3scc(CCNC(=O)c4cccc(Br)c4)n3n2)cc1	-6%	-21%	-12%	u	u	18µM*
CCN1CCN(Cc2ccc(NC(=O)c3ccc(C)c(NC(=O)c4nccn4C)c3)cc2C(F)(F)F)CC1	4%	-23%	-8%	u	-8%	i
SMILES	A549 viability	HepG2 viability	Nrf2 inh	TGFb inhibitor	ATXN2 expr inh	S2 tox
CCOC(=O)c1cc(NC(=O)Nc2ccc(Br)cc2)c(C)nc1C	0%	-34%	0%	-26%	x	i
COc1ccc(Br)cc1Cn1nnc(C(=O)Nc2ccc(C)cc2C)c1N	-25%	-17%	16µM*	u	u	u
COc1cc(OC)c(NC(=O)Nc2ccc3c(c2)N(C)C(=O)c2ccccc2S3)cc1Cl	-18%	2%	21µM*	u	x	x
CCn1c(=S)sc2c(=O)n(CC(=O)Nc3ccccc3)c(C)nc21	-4%	-13%	-23%	-18%	-19%	i
O=c1c2oc3ccccc3c2n(Cc2ccccc2F)c(=O)n1Cc1ccco1	1%	10%	9%	1%	3%	i
COc1cccc(/C=N/NC(=O)c2cc(-c3ccccn3)nc3ccccc23)c1O	1%	-3%	-2%	-24%	5µM*	u
Cc1cccc(C)c1NC(=O)CSc1nc(COc2ccccc2)nc2ccccc12	u	-1%	3%	-9%	3%	i
Cc1cccc(N2CCN(c3ncnc4onc(C)c34)CC2C)c1 (centres undefined)	u	-6%	23µM*	-25%	x	x
Cc1nc(-c2ccccc2)sc1-c1nc(-c2cccnc2)ncc1S(=O)(=O)c1ccccc1	u	-34%	23µM*	-2%	-13%	i
O=C(C(=Cc1ccccc1)CN1CCCCC1)c1ccccc1	u	-101%	u	u	u	8.4µM*
O=C(CN1C(=O)/C(=C\c2ccccc2Cl)Sc2ccccc21)NCCCN1CCOCC1	u	-24%	21µM*	0%	-31%	u
CNC(=O)/C(C#N)=C/c1c(N(Cc2ccccc2)Cc2ccccc2)nc2ccccn2c1=O	23µM*	6%	u	u	-9%	i
COc1ccc(/C=C/C(=O)c2ccc(C)c([N+](=O)[O-])c2)cc1O	-9%	20µM*	28%	18µM*	-19%	i
Cc1ccc(C)c(OCCCn2c(-c3ccc(Cl)cc3)nc3ccccc3c2=O)c1	0%	-27%	3%	-1%	-1%	i

Screens as filed in PubChem BioAssay.
